Measurements reported in publication PMC5540273 (PLoS ONE, 2017).

Tested on: AXL
Conditions: concentration: 1 μM,replicates: in singlicate; n = 1
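Also: KINOMEscan kinase panel screen.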

Row | Compound | %Inh
1 | OCCn1cc(-c2cnc3nnn(Cc4ccc5ncccc5c4)c3n2)cn1 | 0%
2 | CCN1CCN(CCCC(=O)Nc2n[nH]c3nc(-c4ccc(O)cc4)c(Br)cc23)CC1 [SB-731579] | 57%
3 | C[C@@H]1CNc2c(sc3ccc4nc(-c5ccncc5)ccc4c23)C(=O)N1 | 81%
4 | COc1cccc(CNC(=O)NC2CCN(c3ccnc(Nc4cc(OC)c(OC)c(OC)c4)n3)C2)c1 (centres unmarked) [GSK1379765] | 30%
5 | CCn1c(-c2nonc2N)nc2cncc(CNC3CCNCC3)c21.Cl [SB-747651] | 100%
6 | O=C(NCC1CC1)c1ccc(-c2cc(C(=O)NC3CC3)ccc2F)cc1 [GW810445] | 10%
7 | COc1cccc(OC)c1C(=O)Nc1cccc(-c2nn3ccccc3c2-c2ccnc(Nc3cccc(F)c3)n2)c1 [GSK361065] | 30%
8 | Cn1cc(-c2cccc3c(N)c(C(N)=O)nnc23)cn1 | 22%
9 | CC(C)S(=O)(=O)N1CCN(Cc2ccc3c(c2)nc(NC(=O)c2ccsc2)n3C[C@H](O)c2ccccc2)CC1 [GW635815] | 97.7%
10 | Cc1ccc(CC(=O)N2CCc3cc(-c4cn(C)c5ncnc(N)c45)ccc32)cc1 [GSK2634758] | 98.8%
11 | CCn1c(-c2nonc2N)nc2cncc(Br)c21 [SB-738004] | 22%
12 | O=C(Nc1ccccc1)c1cccc(Oc2ccc3nccn3n2)c1 | 0%
13 | COC(=O)Nc1nc2cc(Oc3ccc(NC(=O)Nc4cc(C(F)(F)F)ccc4Cl)cc3)ccc2[nH]1.Cl [GW697465] | 98%
14 | O=C1NCCc2[nH]c(-c3ccncc3)cc21 | 8%
15 | CNC(=O)c1ccccc1Nc1nc(Nc2cccc(CS(C)(=O)=O)c2)ncc1C.O=CO [GSK1520489] | 100%
16 | O=C(Nc1cccc(Oc2ccc3nccn3n2)c1)Nc1cccc(C(F)(F)F)c1 | 35%
17 | COc1ccc(Nc2nccc(N3CCC(NC(=O)c4cccc(C#N)c4)C3)n2)cc1 (centres unmarked) [GSK1379730] | 21%
18 | COc1cc2nccc(Nc3ccc(Oc4ccccc4)cc3)c2cc1OC.Cl [GI261656] | 10%
19 | C[C@@H](Oc1cc(-n2cnc3ccc(-c4ccncc4)cc32)sc1C(N)=O)c1ccccc1Cl [GSK483724] | 32%

Row | Compound | %Inh
20 | CC(=O)Nc1ccc(-c2cc3ncnc(SCC(=O)O)c3s2)cc1 | 36%
21 | NC(=O)c1ccc(-c2cc3ncnc(SCC(=O)O)c3s2)cc1 | 0%
22 | COc1cc(Nc2nccc(N3CCC(NC(=O)c4cccc(C#N)c4)C3)n2)cc(OC)c1OC (centres unmarked) [GSK1379751] | 22%
23 | Cn1ccc2ncnc(Oc3ccc(NC(=O)Nc4cc(C(C)(C)C)on4)c(Cl)c3)c21 | 97.2%
24 | Cn1ccc2ncnc(Oc3ccc(NC(=O)Nc4cccc(C(F)(F)F)c4)c(F)c3)c21 | 87%
25 | CC(=O)Nc1nc2cnc(Nc3cc(NC(=O)c4cccc(CC(C)(C)C#N)c4)ccc3C)nc2s1 | 20%
26 | c1ccc(Oc2ccc(Nc3ccnc4ccc(-c5ccccn5)cc34)cc2)cc1 [GW407034] | 0%
27 | COC(=O)c1cccc(NC(=O)NC2CCN(c3ccnc(Nc4cc(OC)c(OC)c(OC)c4)n3)C2)c1 (centres unmarked) [GSK1379767] | 0%
28 | Cc1cccc(-c2nc(Nc3ccncc3)c3sccc3n2)n1 [GW869641] | 33%
29 | CC(=O)c1c(-c2ccncc2)[nH]c(-c2ccncc2)c1C [GW493036] | 17%
30 | Cc1nnc(-c2ccc3occ(-c4ccc(S(C)=O)cc4)c3n2)o1 (centres unmarked) | 0%
31 | Cc1ccc2c(-c3ccnc(Nc4ccc(C(F)(F)F)cc4)n3)cnn2n1 [GW819776] | 0%
32 | Cn1ccc2ncnc(Oc3ccc(NC(=O)Nc4cncc(C(F)(F)F)c4)c(Cl)c3)c21 | 59%
33 | Cl.Nc1n[nH]c2cc(-c3ccccn3)ccc12 [GSK2189892] | 0%
34 | C[C@@H](Oc1cc(-n2cnc3cc(-c4cnn(C)c4)ccc32)sc1C(N)=O)c1ccccc1Cl [GSK580432] | 97.4%
35 | CN1CCN(CCCNc2nccc(-c3c(-c4ccc(F)cc4)nn4cc(C(N)=O)ccc34)n2)CC1 [GW622475] | 17%
36 | O=C(Nc1n[nH]c2cc(-c3ccco3)ccc12)C1CC1 [SB-737447] | 0%
37 | NC(=O)Nc1sc(-c2ccc(F)cc2)cc1C(N)=O [GW789449] | 40%

Tested on: T1, BIKE
T1 construct: gene BMP2K
Conditions: concentration: 1 μM,replicates: in singlicate; n = 1

Row | Compound | %Inh
38 | OCCn1cc(-c2cnc3nnn(Cc4ccc5ncccc5c4)c3n2)cn1 | 0%
39 | CCN1CCN(CCCC(=O)Nc2n[nH]c3nc(-c4ccc(O)cc4)c(Br)cc23)CC1 [SB-731579] | 9%
40 | C[C@@H]1CNc2c(sc3ccc4nc(-c5ccncc5)ccc4c23)C(=O)N1 | 19%
41 | COc1cccc(CNC(=O)NC2CCN(c3ccnc(Nc4cc(OC)c(OC)c(OC)c4)n3)C2)c1 (centres unmarked) [GSK1379765] | 53%
42 | CCn1c(-c2nonc2N)nc2cncc(CNC3CCNCC3)c21.Cl [SB-747651] | 0%
43 | O=C(NCC1CC1)c1ccc(-c2cc(C(=O)NC3CC3)ccc2F)cc1 [GW810445] | 0%
44 | COc1cccc(OC)c1C(=O)Nc1cccc(-c2nn3ccccc3c2-c2ccnc(Nc3cccc(F)c3)n2)c1 [GSK361065] | 0%
45 | Cn1cc(-c2cccc3c(N)c(C(N)=O)nnc23)cn1 | 70%
46 | CC(C)S(=O)(=O)N1CCN(Cc2ccc3c(c2)nc(NC(=O)c2ccsc2)n3C[C@H](O)c2ccccc2)CC1 [GW635815] | 57%
47 | Cc1ccc(CC(=O)N2CCc3cc(-c4cn(C)c5ncnc(N)c45)ccc32)cc1 [GSK2634758] | 16%
48 | CCn1c(-c2nonc2N)nc2cncc(Br)c21 [SB-738004] | 23%
49 | O=C(Nc1ccccc1)c1cccc(Oc2ccc3nccn3n2)c1 | 5%
50 | COC(=O)Nc1nc2cc(Oc3ccc(NC(=O)Nc4cc(C(F)(F)F)ccc4Cl)cc3)ccc2[nH]1.Cl [GW697465] | 8%
51 | O=C1NCCc2[nH]c(-c3ccncc3)cc21 | 33%
52 | CNC(=O)c1ccccc1Nc1nc(Nc2cccc(CS(C)(=O)=O)c2)ncc1C.O=CO [GSK1520489] | 99.2%
53 | O=C(Nc1cccc(Oc2ccc3nccn3n2)c1)Nc1cccc(C(F)(F)F)c1 | 11%
54 | COc1ccc(Nc2nccc(N3CCC(NC(=O)c4cccc(C#N)c4)C3)n2)cc1 (centres unmarked) [GSK1379730] | 22%
55 | COc1cc2nccc(Nc3ccc(Oc4ccccc4)cc3)c2cc1OC.Cl [GI261656] | 6%
56 | C[C@@H](Oc1cc(-n2cnc3ccc(-c4ccncc4)cc32)sc1C(N)=O)c1ccccc1Cl [GSK483724] | 92.9%

Row | Compound | %Inh
57 | CC(=O)Nc1ccc(-c2cc3ncnc(SCC(=O)O)c3s2)cc1 | 19%
58 | NC(=O)c1ccc(-c2cc3ncnc(SCC(=O)O)c3s2)cc1 | 1%
59 | COc1cc(Nc2nccc(N3CCC(NC(=O)c4cccc(C#N)c4)C3)n2)cc(OC)c1OC (centres unmarked) [GSK1379751] | 90%
60 | Cn1ccc2ncnc(Oc3ccc(NC(=O)Nc4cc(C(C)(C)C)on4)c(Cl)c3)c21 | 0%
61 | Cn1ccc2ncnc(Oc3ccc(NC(=O)Nc4cccc(C(F)(F)F)c4)c(F)c3)c21 | 18%
62 | CC(=O)Nc1nc2cnc(Nc3cc(NC(=O)c4cccc(CC(C)(C)C#N)c4)ccc3C)nc2s1 | 0%
63 | c1ccc(Oc2ccc(Nc3ccnc4ccc(-c5ccccn5)cc34)cc2)cc1 [GW407034] | 8%
64 | COC(=O)c1cccc(NC(=O)NC2CCN(c3ccnc(Nc4cc(OC)c(OC)c(OC)c4)n3)C2)c1 (centres unmarked) [GSK1379767] | 60%
65 | Cc1cccc(-c2nc(Nc3ccncc3)c3sccc3n2)n1 [GW869641] | 13%
66 | CC(=O)c1c(-c2ccncc2)[nH]c(-c2ccncc2)c1C [GW493036] | 23%
67 | Cc1nnc(-c2ccc3occ(-c4ccc(S(C)=O)cc4)c3n2)o1 (centres unmarked) | 0%
68 | Cc1ccc2c(-c3ccnc(Nc4ccc(C(F)(F)F)cc4)n3)cnn2n1 [GW819776] | 12%
69 | Cn1ccc2ncnc(Oc3ccc(NC(=O)Nc4cncc(C(F)(F)F)c4)c(Cl)c3)c21 | 0%
70 | Cl.Nc1n[nH]c2cc(-c3ccccn3)ccc12 [GSK2189892] | 32%
71 | C[C@@H](Oc1cc(-n2cnc3cc(-c4cnn(C)c4)ccc32)sc1C(N)=O)c1ccccc1Cl [GSK580432] | 100%
72 | CN1CCN(CCCNc2nccc(-c3c(-c4ccc(F)cc4)nn4cc(C(N)=O)ccc34)n2)CC1 [GW622475] | 26%
73 | O=C(Nc1n[nH]c2cc(-c3ccco3)ccc12)C1CC1 [SB-737447] | 53%
74 | NC(=O)Nc1sc(-c2ccc(F)cc2)cc1C(N)=O [GW789449] | 98.2%
